High-throughput results deposited in PubChem BioAssay by National Center for Advancing Translational Sciences (NCATS).
This is a sample that favours compounds with a hit; in the whole collection about 3.1% have one here.
Mito fusion yeast: inhibitors of mitochondrial division or activators of mitochondrial fusion; S. cerevisiae fusion-defective mutant growth rescue, CellTiterGlo 48 h; Potency, µM (series often up to 46.1 µM), for the others: at the highest dose growth rescue (activation), most hits filed as activators; 320,000 compounds, 0.23% hits; AID 485298; note: % of control where 0% means no effect; nearly all actives have a fitted effect of over 45% in size
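Growth-rescue viability read-out: after 48 h at the non-permissive 37C in glycerol/ethanol YPEG, yeast mitochondrial fusion mutants are measured by CellTiterGlo luminescence; compounds (23 nl pinned per well) restoring growth score as division inhibitors or fusion activators.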
TrxR1 substrate: rat thioredoxin reductase 1 substrate activity; O89049; purified TrxR1 substrate turnover, NADPH consumption readout; Potency, µM (titrated, usually from 114 µM), for the others: at the top dose activity change, negative = substrate turnover; 390,000 compounds, 0.01% hits; AID 588456; note: % is set by controls: 0 for no effect and ±100 for the full control effect; nearly all actives have a fitted effect of over 50% in size
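Rat TrxR1, dispensed at 90 nM, was prereduced with 400 uM NADPH (final) for 5 min at ~22 deg C, then incubated with compound 15 min before 400 uM selenite. A first-read NADPH fluorescence drop versus no-compound background flagged substrates.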
Nrf2 block: blocks Nrf2 signaling; Potency, µM (titrated, usually from 46 µM), without a hit: at the highest dose activity change, negative = inhibition, actives largely listed as inhibitors; 360,000 compounds, 2.1% hits; A549 ARE-Fluc reporter, luciferase luminescence, 18-24 h; note: % is set by controls: 0 for no effect and ±100 for the full control effect; nearly all actives have a fitted effect of over 60% in size
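Quantitative HTS in A549 cells stably bearing an antioxidant response element-firefly luciferase construct. Inhibition of Nrf2-driven transcription was scored by luminescence after 18-24 h of compound exposure at 37 °C.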
IDH1 R132H inh: blocks human mutant IDH1 R132H enzyme; IDH1-R132H enzyme, NADPH consumption, diaphorase/resazurin fluorescence; Potency, µM (series often up to 76.6 µM), inactives show at the top dose activity change, negative = inhibition, hits mostly inhibitors; 390,000 compounds, 0.093% hits; AID 602179; note: % is set by controls: 0 for no effect and ±100 for the full control effect; nearly all actives have a fitted effect of over 65% in size
Target sequence (O75874 whole entry R132H, stated change not applied): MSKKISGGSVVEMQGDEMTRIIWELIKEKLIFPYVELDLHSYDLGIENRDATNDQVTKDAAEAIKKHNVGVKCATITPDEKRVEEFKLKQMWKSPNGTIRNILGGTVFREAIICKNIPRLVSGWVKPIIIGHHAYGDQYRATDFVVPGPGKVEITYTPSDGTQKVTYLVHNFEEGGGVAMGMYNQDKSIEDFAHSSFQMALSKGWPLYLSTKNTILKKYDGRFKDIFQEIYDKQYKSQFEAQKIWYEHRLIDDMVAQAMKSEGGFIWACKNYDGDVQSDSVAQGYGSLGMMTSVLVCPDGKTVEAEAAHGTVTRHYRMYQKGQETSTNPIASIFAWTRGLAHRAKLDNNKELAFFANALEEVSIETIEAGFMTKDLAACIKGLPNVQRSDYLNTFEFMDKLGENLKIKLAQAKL
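IDH1-R132H (0.5 ug/mL) preincubated 30 min with compound, then NADPH (0.016 mM) and alpha-KG (2 mM) added; 80 min at RT, pH 7.5. Remaining NADPH coupled via diaphorase/resazurin to fluorescence (540/590 nm); concentration-response curves normalized to no-enzyme control.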
TrxR1 inh: rat TrxR1 inhibition; Potency, µM (doses to about 114 µM), for the others: at the highest dose activity change, negative = inhibition, actives largely listed as inhibitors; 390,000 compounds, 1% hits; O89049; recombinant rTrxR1, NADPH fluorescence consumption, selenite substrate; AID 588453; note: % is set by controls: 0 for no effect and ±100 for the full control effect; nearly all actives have a fitted effect of over 65% in size
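Rat TrxR1 (90 nM in the dispensed reagent) was pre-reduced with 400 uM NADPH for 5 min at room temperature, then incubated with compound for 15 min. After 400 uM selenite was added, NADPH fluorescence (Ex 340/Em 450 nm) was followed for 8 min.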
A549 tox: A549 cytotoxicity, counter-screen for Nrf2 inhibitors. A549 ARE-Fluc cells, CellTiter-Fluor viability, 18-24 h. Potency, µM (doses to about 46 µM), for the others: top-dose activity change, negative = cytotoxicity, hits mostly inhibitors. 390,000 compounds, 0.16% hits; note: % is set by controls: 0 for no effect and ±100 for the full control effect
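Cytotoxicity counterscreen: CellTiter-Fluor fluorescence was measured in A549 ARE_Fluc cells after 18-24 h of compound exposure in a concentration series. The subsequent BugLite luminescent read reports ARE-luciferase activity.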
Numbers without * were called inactive; u = inconclusive; x = no result shown; ! = not active in a repeat; [ ] = remark or other dose. Calls come from the whole dose curve; as a rule, active = well fitted curve in the direction sought with a large enough effect; inconclusive = small, poorly fitted or top-dose-only effect, or another doubt; inactive = no such curve, though single readings can be large; an effect the other way counts as inactive or inconclusive. Potency is the fitted concentration of half-maximal effect.

SMILES	Mito fusion yeast	TrxR1 substrate	Nrf2 block	IDH1 R132H inh	TrxR1 inh	A549 tox
O=C1C(Cl)=C(NS(=O)(=O)c2ccc([N+](=O)[O-])cc2)C(=O)c2ccccc21	-2%	-13%	u	4%	0.79µM*	u
O=c1[nH]cnc2c1ncn2[C@H]1C[C@H](O)[C@@H](CO)O1	x	0%	26%	x	13%	2%
O=C(NCCOc1ccc(Cl)cc1)c1cccc(S(=O)(=O)N2CCCC2)c1	1%	-17%	23µM*	-16%	-10%	0%
CCN(CC)c1ccc(C(=O)NNC(=O)CCNC(=O)c2ccccc2)cc1	2%	-15%	18%	3%	-16%	20%
CS(=O)(=O)Nc1ccc([N+](=O)[O-])cc1Oc1ccccc1	23µM*!	1%[57.1 µM]	u	4%	u	-9%
CCCN(CCC)C(=O)Cn1c(SCc2cccc(F)c2)nc2cccnc21	x	9%	-20%	-1%	10%	-2%
CC(C)c1ccc(NS(=O)(=O)c2ccc(Cl)nc2)cc1	u	5%[57.1 µM]	-15%	4%	10%[57.1 µM]	6%
COC(=O)C1=C(C)Nc2nnnn2C1c1cccnc1 (stereo unspecified)	1%	8%[57.1 µM]	x	1%	16%[57.1 µM]	12%
CN(C)S(=O)(=O)c1ccc(Cl)c(NC(=O)CSc2nc3c(cc2C#N)C(=O)CCC3)c1	0%	-8%	15µM*	5%	-6%	-12%
Cc1cc2c(s1)c1cnn(Cc3c(Cl)cccc3Br)c(=O)c1n2C	x	x	16%	x	x	-5%
COc1ccc(/C=C2\C(=O)N(c3c(Cl)cc(Cl)cc3Cl)N=C2NC(=O)c2cccc([N+](=O)[O-])c2)cc1	-1%	-14%	12%	-24%	4.5µM*	-3%
COc1ccc(NC(=O)CN(C)CC(=O)c2[nH]c(C)c(C(C)=O)c2C)cc1	-5%	-1%	u	3%	-15%	-9%
O=C(Nc1ccc(F)cc1)N1CCC(c2nc3c(nnn3Cc3cccc(Cl)c3)c(=O)[nH]2)CC1	0%	0%	21µM*	0%	10%	u
CCCNC(=O)C1CCC(Cn2c(=O)c3sccc3n(Cc3cccc(OC)c3)c2=O)CC1 (stereo unspecified)	x	-5%[57.1 µM]	-9%	18%	-6%[57.1 µM]	-12%
O=C1c2ccccc2C(=O)N1c1cc(=O)c2ccccc2[nH]1	x	x	2%	x	x	4%
COc1ccc(NC2C=CS(=O)(=O)C2)cc1 (stereo unspecified)	0%	7%	-7%	6%	16µM*	0%
CCOC(=O)N1CCN(C(=O)C2CCN(C(=O)c3ccccc3C)CC2)CC1	x	6%	u	0%	2.5µM*	-1%
COc1ccc(-c2cc(C(=O)NCCc3ccccc3)c3c(-c4ccc(Cl)cc4)[nH]nc3n2)cc1	x	20%[57.1 µM]	23µM*	0%	19%[57.1 µM]	u
COC(=O)C1=NN(c2ccc(OC)cc2)C2C(=O)N(c3ccccc3OC)C(=O)C12 (stereo unspecified)	1%	3%[57.1 µM]	7%	0%	-1%	-3%
Cc1cc(C(C)(C)C)oc1C(=O)N(CC(=O)NC1CCCC1)c1cccc(C(F)(F)F)c1	8%	-8%	21µM*	0%	-3%	u
O=C(Nc1nc(-c2ccco2)c(-c2ccco2)s1)C1CCC1	u	4%	-15%	4%	u	-14%
CCC(C)NC(=O)C1CCN(S(=O)(=O)c2ccc3c(ccn3CC)c2)CC1 (stereo unspecified)	x	-1%[57.1 µM]	x	20%	1%[57.1 µM]	2%
CCOC(=O)N1CCN([N+]([O-])=NOc2cc(O/N=[N+](\[O-])N(C)C)c([N+](=O)[O-])cc2[N+](=O)[O-])CC1	x	-17%	-2%	x	28µM*	u
NC(=O)CSc1nnc(-c2cnccn2)n1Cc1ccco1	-2%	11%	13%	0%	-18%	3%
Cc1cc(F)ccc1S(=O)(=O)NCC(c1ccco1)S(=O)(=O)c1cccs1 (stereo unspecified)	x	6%[57.1 µM]	x	19%	1.1µM*	13%
COc1ccc(C2NC(=O)NC(c3ccccc3)=C2c2nc3ccccc3s2)cc1 (stereo unspecified)	0%	8%	u	-2%	26%	u
Cn1nnnc1Sc1ncnc2scc(-c3ccc(F)cc3)c12	0.79µM*	-1%	23µM*	-10%	u	u
